Compound in the assay: CC1Cc2ccccc2N1C(=O)C1CCCN(C1)C(=O)CCl (mixture of isomers) [TRIM25 ligand 11 (diastereomer mixture)]
The assay is described as follows: probe-labelled cysteine peptide fold change vs DMSO (competition) (log2 fold change); higher = less target engagement (more negative = stronger competition). The note with it: THP-1, incubation time: 4 h.

Of roughly 21,000 targets only a part is listed; those with the largest changes were picked by preference.
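Note: competitive chemoproteomic profiling in live THP-1 cells with an iodoacetamide desthiobiotin (IA-DTB) probe, comparing probe-labelled peptide intensities in compound-treated cells against DMSO-treated controls.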

UniProt Q96DI7, sequence (Q96DI7 whole entry, looked up): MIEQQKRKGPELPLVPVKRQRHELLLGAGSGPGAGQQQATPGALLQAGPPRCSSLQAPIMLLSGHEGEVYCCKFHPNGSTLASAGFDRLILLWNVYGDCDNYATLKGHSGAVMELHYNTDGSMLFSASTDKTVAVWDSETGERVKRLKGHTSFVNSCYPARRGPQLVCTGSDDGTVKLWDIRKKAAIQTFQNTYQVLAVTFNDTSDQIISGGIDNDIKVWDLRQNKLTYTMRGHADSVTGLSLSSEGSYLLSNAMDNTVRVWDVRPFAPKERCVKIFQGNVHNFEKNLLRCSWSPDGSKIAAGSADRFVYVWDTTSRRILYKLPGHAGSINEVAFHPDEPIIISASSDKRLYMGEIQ
UniProt Q96B97, sequence (Q96B97 whole entry, looked up): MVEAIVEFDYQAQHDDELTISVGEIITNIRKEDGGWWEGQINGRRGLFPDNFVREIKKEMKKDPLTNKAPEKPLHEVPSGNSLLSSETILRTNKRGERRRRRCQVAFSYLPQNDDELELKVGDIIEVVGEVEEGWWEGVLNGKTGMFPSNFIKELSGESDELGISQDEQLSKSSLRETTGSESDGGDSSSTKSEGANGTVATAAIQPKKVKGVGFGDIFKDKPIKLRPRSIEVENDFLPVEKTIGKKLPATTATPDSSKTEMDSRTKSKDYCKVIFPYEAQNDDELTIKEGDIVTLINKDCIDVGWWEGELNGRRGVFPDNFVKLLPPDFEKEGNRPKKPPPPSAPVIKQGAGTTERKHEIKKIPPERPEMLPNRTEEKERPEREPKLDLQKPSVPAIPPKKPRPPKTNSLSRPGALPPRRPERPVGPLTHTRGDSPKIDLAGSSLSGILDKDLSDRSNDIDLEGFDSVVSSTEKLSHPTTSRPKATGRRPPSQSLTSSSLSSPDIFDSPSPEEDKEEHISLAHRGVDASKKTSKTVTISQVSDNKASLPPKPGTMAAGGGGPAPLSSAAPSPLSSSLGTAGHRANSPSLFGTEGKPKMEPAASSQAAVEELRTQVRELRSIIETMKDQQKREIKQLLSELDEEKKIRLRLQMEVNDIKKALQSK
UniProt P60903, sequence (P60903 whole entry): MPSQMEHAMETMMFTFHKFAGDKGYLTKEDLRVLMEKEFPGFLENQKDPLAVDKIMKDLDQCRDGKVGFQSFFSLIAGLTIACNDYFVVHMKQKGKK
UniProt P78383, sequence (P78383 whole entry): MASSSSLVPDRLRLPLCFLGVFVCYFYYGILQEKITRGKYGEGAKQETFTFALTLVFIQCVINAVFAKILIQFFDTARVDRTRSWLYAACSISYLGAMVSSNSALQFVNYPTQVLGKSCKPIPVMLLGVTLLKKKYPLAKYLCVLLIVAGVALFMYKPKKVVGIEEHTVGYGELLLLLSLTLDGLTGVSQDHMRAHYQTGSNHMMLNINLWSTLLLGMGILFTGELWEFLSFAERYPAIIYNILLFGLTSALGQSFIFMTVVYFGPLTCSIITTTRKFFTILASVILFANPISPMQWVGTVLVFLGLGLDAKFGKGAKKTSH
UniProt Q9NXE4, sequence (Q9NXE4 whole entry, looked up): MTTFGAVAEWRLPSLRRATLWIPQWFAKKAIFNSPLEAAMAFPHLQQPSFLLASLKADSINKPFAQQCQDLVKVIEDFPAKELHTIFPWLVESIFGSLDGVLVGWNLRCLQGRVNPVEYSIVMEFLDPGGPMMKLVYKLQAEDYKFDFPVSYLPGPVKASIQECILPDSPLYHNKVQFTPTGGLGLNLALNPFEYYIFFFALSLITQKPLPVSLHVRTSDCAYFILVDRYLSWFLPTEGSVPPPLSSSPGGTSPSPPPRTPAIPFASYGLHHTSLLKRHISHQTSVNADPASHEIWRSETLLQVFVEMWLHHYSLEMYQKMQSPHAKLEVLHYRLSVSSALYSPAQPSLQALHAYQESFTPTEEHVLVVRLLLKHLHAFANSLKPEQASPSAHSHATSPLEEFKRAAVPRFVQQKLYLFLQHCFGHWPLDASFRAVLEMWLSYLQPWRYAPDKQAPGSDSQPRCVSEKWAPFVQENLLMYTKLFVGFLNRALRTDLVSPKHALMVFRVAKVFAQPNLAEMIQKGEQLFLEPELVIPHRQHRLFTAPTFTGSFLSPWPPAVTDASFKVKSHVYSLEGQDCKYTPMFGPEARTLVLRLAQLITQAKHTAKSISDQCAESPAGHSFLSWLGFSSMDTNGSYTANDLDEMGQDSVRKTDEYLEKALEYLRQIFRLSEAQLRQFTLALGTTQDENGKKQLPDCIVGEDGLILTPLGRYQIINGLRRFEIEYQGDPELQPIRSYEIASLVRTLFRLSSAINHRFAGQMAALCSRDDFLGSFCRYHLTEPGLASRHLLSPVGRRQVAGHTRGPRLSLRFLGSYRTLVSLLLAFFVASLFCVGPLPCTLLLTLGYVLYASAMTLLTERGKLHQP
UniProt Q8NC51, sequence (Q8NC51 whole entry, looked up): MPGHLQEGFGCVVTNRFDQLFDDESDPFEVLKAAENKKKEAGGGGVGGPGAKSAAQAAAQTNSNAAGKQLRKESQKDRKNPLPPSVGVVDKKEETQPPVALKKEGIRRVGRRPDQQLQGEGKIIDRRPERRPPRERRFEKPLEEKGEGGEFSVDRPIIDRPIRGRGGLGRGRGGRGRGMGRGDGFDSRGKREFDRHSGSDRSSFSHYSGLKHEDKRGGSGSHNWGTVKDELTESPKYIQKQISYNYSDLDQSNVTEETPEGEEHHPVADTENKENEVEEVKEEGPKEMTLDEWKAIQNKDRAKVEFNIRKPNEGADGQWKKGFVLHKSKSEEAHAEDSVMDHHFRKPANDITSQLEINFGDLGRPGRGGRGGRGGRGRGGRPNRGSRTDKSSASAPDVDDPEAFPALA
UniProt A6NHR9, sequence (A6NHR9 whole entry, looked up): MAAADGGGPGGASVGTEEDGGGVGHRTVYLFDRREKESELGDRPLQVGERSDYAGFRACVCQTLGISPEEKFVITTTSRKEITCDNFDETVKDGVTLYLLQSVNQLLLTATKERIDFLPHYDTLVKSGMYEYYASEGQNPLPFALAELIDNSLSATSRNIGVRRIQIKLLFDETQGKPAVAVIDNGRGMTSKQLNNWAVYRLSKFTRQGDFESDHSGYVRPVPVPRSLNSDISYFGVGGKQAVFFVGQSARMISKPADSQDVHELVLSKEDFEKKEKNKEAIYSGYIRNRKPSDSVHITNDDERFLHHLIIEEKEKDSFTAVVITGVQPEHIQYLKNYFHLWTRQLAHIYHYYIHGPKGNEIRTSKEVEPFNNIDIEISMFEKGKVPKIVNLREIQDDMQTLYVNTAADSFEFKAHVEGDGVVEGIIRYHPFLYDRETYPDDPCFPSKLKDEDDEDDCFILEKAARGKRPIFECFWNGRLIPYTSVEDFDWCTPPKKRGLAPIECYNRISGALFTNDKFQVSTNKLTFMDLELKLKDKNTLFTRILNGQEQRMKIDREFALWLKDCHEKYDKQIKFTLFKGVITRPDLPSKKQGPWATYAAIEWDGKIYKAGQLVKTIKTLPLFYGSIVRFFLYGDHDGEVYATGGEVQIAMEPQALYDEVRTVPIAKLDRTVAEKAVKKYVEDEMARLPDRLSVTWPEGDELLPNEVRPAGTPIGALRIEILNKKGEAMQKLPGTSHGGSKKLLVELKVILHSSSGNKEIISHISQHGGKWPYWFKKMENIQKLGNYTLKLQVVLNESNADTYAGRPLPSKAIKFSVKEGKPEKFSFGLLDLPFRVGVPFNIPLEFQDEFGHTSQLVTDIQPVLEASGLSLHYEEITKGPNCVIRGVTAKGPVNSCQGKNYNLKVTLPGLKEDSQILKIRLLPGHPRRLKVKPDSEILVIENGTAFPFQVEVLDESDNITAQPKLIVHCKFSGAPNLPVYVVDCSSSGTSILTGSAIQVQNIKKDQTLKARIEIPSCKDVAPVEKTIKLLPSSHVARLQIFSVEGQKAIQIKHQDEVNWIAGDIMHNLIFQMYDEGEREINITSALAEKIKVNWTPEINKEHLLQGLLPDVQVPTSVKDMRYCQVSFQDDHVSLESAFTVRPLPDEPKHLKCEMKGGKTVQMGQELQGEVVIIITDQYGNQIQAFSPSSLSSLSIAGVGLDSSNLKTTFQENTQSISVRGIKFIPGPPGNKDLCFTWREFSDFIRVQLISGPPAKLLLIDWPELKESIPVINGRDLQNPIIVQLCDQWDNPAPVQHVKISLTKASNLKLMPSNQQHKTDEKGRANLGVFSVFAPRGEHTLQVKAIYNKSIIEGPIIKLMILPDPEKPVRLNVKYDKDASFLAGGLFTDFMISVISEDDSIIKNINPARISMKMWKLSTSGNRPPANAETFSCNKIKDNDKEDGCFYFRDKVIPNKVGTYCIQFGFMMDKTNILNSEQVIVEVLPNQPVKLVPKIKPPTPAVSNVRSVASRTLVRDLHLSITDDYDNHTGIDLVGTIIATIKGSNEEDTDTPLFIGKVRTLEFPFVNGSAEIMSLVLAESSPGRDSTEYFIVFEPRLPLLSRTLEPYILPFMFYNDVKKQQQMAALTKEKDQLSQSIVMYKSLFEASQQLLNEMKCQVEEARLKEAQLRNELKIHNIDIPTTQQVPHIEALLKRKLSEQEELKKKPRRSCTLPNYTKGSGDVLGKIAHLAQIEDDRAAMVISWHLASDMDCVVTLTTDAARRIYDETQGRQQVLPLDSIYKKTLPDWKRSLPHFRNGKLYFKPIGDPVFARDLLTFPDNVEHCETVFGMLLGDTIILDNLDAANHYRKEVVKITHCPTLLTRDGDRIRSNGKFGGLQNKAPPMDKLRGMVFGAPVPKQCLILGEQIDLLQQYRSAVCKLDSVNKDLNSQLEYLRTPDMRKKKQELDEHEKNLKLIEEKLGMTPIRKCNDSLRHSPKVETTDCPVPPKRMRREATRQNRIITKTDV
UniProt Q99470, sequence (Q99470 whole entry, looked up): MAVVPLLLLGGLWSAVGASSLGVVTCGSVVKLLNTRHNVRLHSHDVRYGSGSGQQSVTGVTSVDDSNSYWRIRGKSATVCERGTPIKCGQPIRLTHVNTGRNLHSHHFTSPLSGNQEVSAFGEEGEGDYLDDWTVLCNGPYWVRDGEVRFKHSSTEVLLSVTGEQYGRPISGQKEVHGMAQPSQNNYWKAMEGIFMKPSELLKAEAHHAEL

For “RRM1_P23921_218_WFTHASPTLFNAGTNRPQLSSCFLLSMKDDSIEGIYDTLK (UniProt P23921)”, the “probe-labelled cysteine peptide fold change” value runs as follows: (10 µM) 0.111; (50 µM) 0.0345.

With “SETD3_Q86TU7_36_CSSPAPGPGK (UniProt Q86TU7)”, the “probe-labelled cysteine peptide fold change” value (10 µM) is -0.0972 and the “probe-labelled cysteine peptide fold change” value (50 µM) was -0.145.

As for “SEC63_Q9UGP8_490_EQSICAAEEQPAEDGQGETNK (UniProt Q9UGP8)”, the “probe-labelled cysteine peptide fold change” value is 0.0683 (10 µM) and -0.228 (50 µM).

As for “SMARCD2_Q92925_298_CTLLLMLDHQPPQYK (UniProt Q92925)”, the “probe-labelled cysteine peptide fold change” value runs as follows: (10 µM) -0.0298; (50 µM) -0.00447.

Take “SKAP2_O75563_186_DCCFEISAPDK (UniProt O75563)”: the “probe-labelled cysteine peptide fold change” value (10 µM) came to 0.239 and the “probe-labelled cysteine peptide fold change” value (50 µM) stood at 0.128.

“SRI_P30626_75_CLTQSGIAGGYKPFNLETCR (UniProt P30626)”: the “probe-labelled cysteine peptide fold change” value is, setting by setting: (10 µM) 0.0396; (50 µM) -0.0761.

With “SETDB1_Q15047_781_RLEECLPTGVYECNKR (UniProt Q15047)”, the “probe-labelled cysteine peptide fold change” value is -0.124 (10 µM) and -0.00361 (50 µM).

On to “SNRPD2_P62316_63_AFDRHCNMVLENVK (UniProt P62316)”, for which the “probe-labelled cysteine peptide fold change” value was -0.388 (10 µM) and -0.34 (50 µM).

On to “SLC35B1_P78383_119_SCKPIPVMLLGVTLLK (UniProt P78383)”, for which the “probe-labelled cysteine peptide fold change” value reads like this: (10 µM) -0.942; (50 µM) 0.0401.

Take “SMU1_Q2TAY7_416_NPEHFVVCNR (UniProt Q2TAY7)”: the “probe-labelled cysteine peptide fold change” value runs as follows: (10 µM) -0.00322; (50 µM) 0.0655.

Turning to “SFMBT2_Q5VUG0_796_CPPTKPEGTEDTKQEEEERLVLESNPLEWTVTDVVR (UniProt Q5VUG0)”, the “probe-labelled cysteine peptide fold change” value (10 µM) was -0.043 and the “probe-labelled cysteine peptide fold change” value (50 µM) is -0.0391.

On to “SEPHS2_Q99611_377_FGLLQGTSAETSGGLLICLPR (UniProt Q99611)”, for which the “probe-labelled cysteine peptide fold change” value was 0.196 (10 µM) and -0.657 (50 µM).

For the target “SAR1A_Q9NR31_178_ELNARPMEVFMCSVLKR (UniProt Q9NR31)”, the “probe-labelled cysteine peptide fold change” value is, setting by setting: (10 µM) -0.614; (50 µM) -0.486.

In the case of “SNX27_Q96L92_432+434_TCEGYNEIIFPHCACDSR (UniProt Q96L92)”, the “probe-labelled cysteine peptide fold change” value was determined as 0.835 (10 µM) and 0.695 (50 µM).

Regarding “SETDB1_Q15047_582_LFYLPHVCSYTCLSR (UniProt Q15047)”, the “probe-labelled cysteine peptide fold change” value runs as follows: (10 µM) -0.142; (50 µM) -0.048.

Turning to “SMPD4_Q9NXE4_221_TSDCAYFILVDR (UniProt Q9NXE4)”, the “probe-labelled cysteine peptide fold change” value is, setting by setting: (10 µM) 0.14; (50 µM) 0.266.

As for “SH3KBP1_Q96B97_301_DCIDVGWWEGELNGRR (UniProt Q96B97)”, the “probe-labelled cysteine peptide fold change” value was -0.0866 (10 µM) and -0.063 (50 µM).

In the case of “SERBP1_Q8NC51_11_PGHLQEGFGCVVTNRFDQLFDDESDPFEVLK (UniProt Q8NC51)”, the “probe-labelled cysteine peptide fold change” value runs as follows: (10 µM) -0.323; (50 µM) -0.648.

Take “SLPI_P03973_51+57_YKKPECQSDWQCPGK (UniProt P03973)”: the “probe-labelled cysteine peptide fold change” value runs as follows: (10 µM) -0.301; (50 µM) -0.883.

Take “SLC2A9_Q9NRM0_36_ALLECDHLR (UniProt Q9NRM0)”: the “probe-labelled cysteine peptide fold change” value was -0.0472 (10 µM) and -0.18 (50 µM).

For “SRCAP_Q6ZRS2_1926_IFQLSEAHGALAPVYGTEVLDFCTLPQPVASPIGPR (UniProt Q6ZRS2)”, the “probe-labelled cysteine peptide fold change” value reads like this: (10 µM) 0.683; (50 µM) 0.741.

“SCAF11_Q99590_566_VYQPVSCPLSDLSENVESVVNEEK (UniProt Q99590)”: the “probe-labelled cysteine peptide fold change” value by setting is: (10 µM) -0.0494; (50 µM) -0.138.

On to “SETDB1_Q15047_385_RCEWIYR (UniProt Q15047)”, for which the “probe-labelled cysteine peptide fold change” value runs as follows: (10 µM) 0.156; (50 µM) 0.176.

For the target “SMCHD1_A6NHR9_474_RPIFECFWNGR (UniProt A6NHR9)”, the “probe-labelled cysteine peptide fold change” value was -0.00857 (10 µM) and 0.0994 (50 µM).

Regarding “RPS17_P08708_35_RVCEEIAIIPSKK (UniProt P08708)”, the “probe-labelled cysteine peptide fold change” value was -0.177 (10 µM) and 0.0725 (50 µM).

On to “SNUPN_O95149_356_GSSHSPDHPGCLMEN (UniProt O95149)”, for which the “probe-labelled cysteine peptide fold change” value by setting is: (10 µM) 0.0268; (50 µM) -0.656.

With “SNRNP40_Q96DI7_72_CSSLQAPIMLLSGHEGEVYCCK (UniProt Q96DI7)”, the “probe-labelled cysteine peptide fold change” value by setting is: (10 µM) 0.165; (50 µM) 0.0428.

On to “SIL1_Q9H173_408_VLQTLGVLLTTCR (UniProt Q9H173)”, for which the “probe-labelled cysteine peptide fold change” value runs as follows: (10 µM) 0.0793; (50 µM) 0.848.

Take “SPATA5L1_Q9BVQ7_104_LLLVPCPPLRR (UniProt Q9BVQ7)”: the “probe-labelled cysteine peptide fold change” value by setting is: (10 µM) -0.0644; (50 µM) 0.126.

For “SEC23B_Q15437_40_MVVPLACLLTPLK (UniProt Q15437)”, the “probe-labelled cysteine peptide fold change” value by setting is: (10 µM) -0.0615; (50 µM) -0.0659.

Take “S100A10_P60903_62_DLDQCR (UniProt P60903)”: the “probe-labelled cysteine peptide fold change” value was -0.0944 (10 µM) and -0.0317 (50 µM).

On to “SAFB2_Q14151_224_ILDILGETCK<|>SAFB_Q15424_225_ILDILGETCK (UniProt Q15424+Q14151)”, for which the “probe-labelled cysteine peptide fold change” value (10 µM) is -0.021 and the “probe-labelled cysteine peptide fold change” value (50 µM) was -0.165.

Regarding “SDF2_Q99470_137_NLHSHHFTSPLSGNQEVSAFGEEGEGDYLDDWTVLCNGPYWVR (UniProt Q99470)”, the “probe-labelled cysteine peptide fold change” value runs as follows: (10 µM) 0.298; (50 µM) 0.622.

As for “SETX_Q7Z333_1416_CMPSEPETIK (UniProt Q7Z333)”, the “probe-labelled cysteine peptide fold change” value runs as follows: (10 µM) -0.13; (50 µM) -0.585.

In the case of “SPATA5_Q8NB90_574_VLCNEAGLCALRR (UniProt Q8NB90)”, the “probe-labelled cysteine peptide fold change” value was -0.161 (10 µM) and -0.0738 (50 µM).

For the target “SHMT1_P34896_335_VYQHQVVANCR (UniProt P34896)”, the “probe-labelled cysteine peptide fold change” value runs as follows: (10 µM) 0.0178; (50 µM) 0.112.

“SESN1_Q9Y6P5_286_QLQECRDEEEASQEEMASR (UniProt Q9Y6P5)”: the “probe-labelled cysteine peptide fold change” value runs as follows: (10 µM) -0.00479; (50 µM) -0.0495.

The values are drawn from the supplement of paper PMC12067093, “Discovery and optimisation of a covalent ligand for TRIM25 and its application to targeted protein ubiquitination” (Chemical Science, 2025).
